# HCMV antiviral = blocks human cytomegalovirus replication; HFF cells, HCMV-luciferase reporter, 72 h; stronger effect = lower value; activity change, negative = inhibition, % at 57.5 µM; 410,000 tested, 4.5% active; AID 1259415; in the data active = activity change below about -60%; inconclusive = no clear call, values can overlap the other calls; inactive = above about -39%
#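 Inhibition of viral replication was scored as loss of reporter luminescence in HFFs infected with HCMV-luciferase (MOI 1 PFU/cell) for 72 h; compounds tested at 2 doses, normalized to buffer and Salinomycin controls.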
# Vaccinia Venus = vaccinia inhibition (Venus reporter). 330,000 tested, 0.46% active. Potency, µM (doses to about 36.5 µM), for inactives: top-dose activity change, negative = inhibition, usual class: inhibitors. Vaccinia virus Venus reporter expression, fluorescence; calls by dose curve; tested in A549 cells; also: potency is read from the fitted curve at half-maximal effect; nearly all actives have a fitted effect of over 30% in size
# FMDV inh = foot and mouth disease virus antiviral activity. FMDV antiviral cell-based qHTS. Potency, µM (doses to about 57.9 µM), inactives show top-dose activity change, negative = inhibition, usual class: inhibitors. 410,000 tested, 1.2% active; calls by dose curve; tested in HEK293T cells; also: read-out not given here; potency is read from the fitted curve at half-maximal effect; nearly all actives have a fitted effect of over 45% in size
# Marburg entry inh = blocks Marburg virus binding to or entry into cells; Marburg virus pseudotyped entry inhibition, cell reporter; Potency, µM (series often up to 37.8 µM), for the others: at the top dose activity change, negative = inhibition, usual class: inhibitors; 300,000 tested, 1.8% active; calls by dose curve; tested in HEK293 cells; also: potency is read from the fitted curve at half-maximal effect
# VACV mCherry inh = vaccinia inhibition (mCherry reporter) | Vaccinia virus mCherry reporter infection, fluorescence | Potency, µM (top dose mostly 36.5 µM), for inactives: at the top dose activity change, negative = inhibition, most hits filed as inhibitors | 310,000 tested, 0.63% active | AID 720579; calls by dose curve; tested in A549 cells; also: potency is read from the fitted curve at half-maximal effect; nearly all actives have a fitted effect of over 35% in size
# Lassa entry inh = blocks Lassa virus binding to or entry into cells; Potency, µM (series often up to 37.9 µM), for the others: top-dose activity change, negative = inhibition, actives largely listed as inhibitors; 300,000 tested, 1.2% active; Lassa virus pseudotype entry inhibition, cell reporter; AID 540256; calls by dose curve; tested in HEK293 cells; also: potency is read from the fitted curve at half-maximal effect; nearly all actives have a fitted effect of over 50% in size
# The depositor's hits bear a star; i = inactive; ? = inconclusive; . = not tested or not shown; ! = repeats disagree; [ ] = dose if it differs, or a comment. An excerpt weighted towards active compounds, which were near 6.5% of everything screened. % is scaled to controls: 0 for no effect and ±100 for the full control effect.
SMILES,HCMV antiviral,Vaccinia Venus,FMDV inh,Marburg entry inh,VACV mCherry inh,Lassa entry inh
Nc1c(C(=O)NCc2ccccc2)c2nc3ccccc3nc2n1-c1ccc2c(c1)OCO2,-77.1*,-13.5%,.,?,-2.1%,?
CN(CCCNC(=O)Cn1c(=O)c2cccn2c2ccccc21)Cc1ccccc1,-88.3*,-2.4%[7.34 µM],0.0%,.,-14.2%[7.34 µM],.
O=C(COc1ccccc1)NC(NC(=S)Nc1ccccc1C(=O)O)C(Cl)(Cl)Cl (stereo unspecified),-13.8,-2.8%,10.1%,?,-5.7%,1.9%
CC(C)(C)NC(=S)Nc1cccc(C(F)(F)F)c1,?,-25.0%,-27.8%,?,-29.5%,.
CN1CCN(C(c2ccc(F)cc2)c2sc3nc(-c4ccco4)nn3c2O)CC1 (stereo unspecified),4.4,0.3%,-19.1%,.,-4.9%,?
CC(C)c1ccc(Nc2c(-c3ccccn3)nc3ccccn23)cc1,-87.0*,?,?,?,11.2µM*,?
CCCCCCn1c(NCC)nc2c1c(=O)n(C)c(=O)n2C,-88.5*,?,?,?,.,?
NNC(=O)c1nc2ccccc2s1,28.2,-2.4%,58.3%,.,?,.
Cc1nn(CCC(=O)NCc2ccc(N(C)C)cc2)c(=O)c2nn(-c3ccccc3)c(C)c12,-62.7*!,-5.5%,-16.6%,.,-12.3%,3.8%[46.1 µM]
Cc1cccc(CSC(Nc2ccc(F)cc2)=C(C#N)C#N)c1,-101.6*,?,?,2.91µM*,?,?
CSCCC(c1nnnn1Cc1ccccc1)N1CCC2(CC1)C(=O)NCN2c1ccccc1 (stereo unspecified),-6.4,-3.6%,-17.4%,.,14.6%,.
C[n+]1c2n(c3ccccc31)N=C(c1ccc(Br)cc1)CS2,-1.9,.,?,?,.,?
COc1ccc(C(=O)N/N=C/c2sc3ccccc3c2O)cc1,.,?,33.7%,?,?,?
CC(C)(C)n1cccc1/C=C1\C(=O)NC(=O)N(c2ccccc2)C1=O,7.7,-9.3%,9.5%,0.4%,-9.5%,4.4%
CC(=O)Nc1ccc(S(=O)(=O)N2CCC(c3nnc(-c4ccc(C)cc4)o3)CC2)cc1,-96.2*,-15.4%,?,0.0%[46.1 µM],-7.1%,-1.2%[46.1 µM]
CCOC(=O)c1cccc(NC(=O)Nc2cc(OC)ccc2OC)c1,?,?,?,?,-26.3%,16.4µM*
COCCNC(=O)C1CCCN(C(=O)c2cc(C)n(C(C)(C)C)n2)CC1 (stereo unspecified),-24.8,-7.5%,-7.5%,.,2.1%,.
COc1ccccc1CNC(=O)c1oc2ccc(S(=O)(=O)N3CCCCC3)cc2c1C,-21.7,-22.8%,-23.3%,.,-24.2%,?
COc1ccc(NC(=O)CN(c2ccc([N+](=O)[O-])cc2)S(=O)(=O)c2ccccc2)c(OC)c1,1.5,-22.6%,4.5%,-22.0%,-2.0%,-22.5%
Cc1ccc(Cn2ncc(Cl)c(Cl)c2=O)cc1,-9.9,?,39.8µM*,?,-21.7%,?
c1ccc2c(CNC3CCCCCC3)c[nH]c2c1,10.5,.,?,13µM*,.,-2.0%
COC(=O)[C@H]1[C@H](CO)[C@H]2Cn3c(ccc(Br)c3=O)[C@@H]1N2C(=O)NC(C)C,-28.6,.,.,.,.,.
COc1ccc(CNC(=O)O[C@H]2CC[C@@]34CCCN3C(=O)CCC[C@H]4[C@H]2Cc2ccccc2)cc1,6.6,.,.,.,.,.
COc1ccc(O)c(CNn2c(-c3ccc(Br)cc3)nc3ccccc3c2=O)c1,-74.3*,-5.3%,?,-9.3%[46.1 µM],-21.0%,-20.5%
COc1ccc(OCC(=O)N2CCC(c3nc4ccccc4s3)CC2)cc1,-30.1,-14.3%,-43.1%,?,-14.4%,-0.3%[46.1 µM]
SMILES,HCMV antiviral,Vaccinia Venus,FMDV inh,Marburg entry inh,VACV mCherry inh,Lassa entry inh
CC(C)Oc1cccnc1N(C)C1CCN(Cc2ccccc2)CC1,-10.9,-9.0%,-21.4%,1.78µM*,i,-9.1%
CCS(=O)(=O)c1ccc(C=NNc2nc3ccccc3o2)cc1,44.9,-10.8%,-14.1%,?,-26.5%,?
O=C(CC(NC(=O)C(F)(F)F)c1ccccc1)Nc1nnc(CCc2ccccc2)s1 (stereo unspecified),-64.7*,-5.1%,-17.3%,?,i,-6.5%
O=c1[nH]c2ccccc2n1C1CCN(C(c2cc3ccccc3o2)c2nnnn2Cc2ccccc2)CC1 (stereo unspecified),-101.2*,?,?,.,?,.
Fc1ccc(Nc2nc(-c3ccncc3)nc3ccccc23)cc1F,11.8,.,?,7.08µM*,.,6.3%[46.1 µM]
O=C(NNC(=S)Nc1cccc(C(F)(F)F)c1)c1ccc(Cl)cc1Cl,-66.5*,?,-26.5%,?,?,-0.4%
CCOC(=O)C1CCCN(C(=O)c2ccccc2)CC1 (stereo unspecified),-21.7,-4.9%,-10.6%,.,8.0%,.
O=C(O)c1ccc(Nc2nc(-c3ccc([N+](=O)[O-])cc3)nc3ccccc23)cc1,23.5,-16.8%,-18.8%,.,-5.7%,.
O=S(=O)(Cc1cc(Cl)nc(-c2ccncc2)n1)c1ccccc1,-65.8*,-3.6%,-7.7%,?,-3.0%,-6.7%
CC1CCCCN1C(=S)Nc1ccc2nc3n(c(=O)c2c1)CCCCC3 (stereo unspecified),-104.0*,-0.1%,22.8%,2.3%,-13.5%,?
CCN1CCc2nc3sc(C(=O)Nc4cccc(Cl)c4C)c(N)c3cc2C1,?,-25.8%,14.1µM*,?,?,4.2%[46.1 µM]
CSc1ccc(/C=C/c2ccc3cccc(O)c3n2)cc1,-66.1*,5.2%,-59.2%,2.51µM*,-23.2%,?
[O-]/[N+](=C\c1ccncc1)c1ccccc1,-13.3,0.0%,24.4%,1.9%,-6.4%,18.3%
CCOc1cc(C#N)c(-n2nnc3c(sc4nc(C)cc(C)c43)c2=O)cc1OCC,2.5,2.8%,-21.1%,?,0.4%,24.1%[46.1 µM]
CCc1cccc(N2C(=O)CSC23C(=O)N(Cc2ccccc2F)c2ccccc23)c1 (stereo unspecified),-23.8,-8.1%,?,.,-22.1%,10µM*
COc1ccc(NC(=O)Cn2c(=O)c3cccn3c3ccccc32)cc1,-16.2,-4.4%,-15.2%,.,0.8%,-18.6%[46.1 µM]
O=C(CCN1C(=O)C2C3C=CC(C4CC34)C2C1=O)OCC(=O)c1ccccc1 (stereo unspecified),-82.8*,-9.4%,-12.0%,3.6%,-1.3%,13.5%
O=S(=O)(c1ccc(F)cc1F)N1CCN(c2nc(-c3cccs3)nc3ccccc23)CC1,.,?,.,.,-15.3%,.
Cc1ccc(C(=O)Nc2ccc(Br)cc2)cc1S(=O)(=O)NCc1ccccc1,-69.1*,?,-24.4%,.,?,?
FC(F)(F)COc1nc(N/N=C/c2cccnc2)nc(N2CCCCC2c2ccccn2)n1 (stereo unspecified),-71.7*,-9.9%,-13.7%,-0.5%,i,-15.9%
Cc1ccc2nc(C)c(C(=O)N/N=C/c3ccccc3[N+](=O)[O-])cc2c1,-14.7,-8.0%,0.9%,-5.5%,i,-2.6%
CC(=O)Nc1cccc(NC(=O)c2c(-c3ccccc3)c(-c3ccccc3)nn(C)c2=O)c1,4.0,-4.3%,6.8%,4.8%[46.1 µM],6.3%,-8.3%[46.1 µM]
CN(C)CC(O)CN1C(=O)N(CN2C(=O)N(CC(O)CN(C)C)C(=O)C2(C)C)C(C)(C)C1=O (stereo unspecified),-61.9*,-1.6%,7.1%,-24.8%[46.1 µM],5.7%,-2.3%
COc1cccc(NC(=O)Cn2c(=O)n(CCc3ccc(OC)c(OC)c3)c(=O)c3ccccc32)c1,-1.1,-11.5%,-7.6%,?,-13.9%,16.5%[46.1 µM]

# Assay outcomes from PubChem.
